CHT allo act = human CHT allosteric activation; B-score at 10 µM; AID 488977; 310,000 tested, 0.49% active; CHT-expressing cells, membrane potential dye, choline EC20; stronger effect = higher value; LV-AA mutant CHT in HEK293 cells; Q9GZV3;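 active means initial fluorescence not abnormally high and integrated response B-score, plate-corrected, over 3 SD above library mean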
ANO1 activ = activators or potentiators of mouse TMEM16A chloride channel; Q8BHY3; HEK293 TMEM16A/YFP-H148Q/I152L, iodide quench fluorescence; stronger effect = lower value; B-score at 10 µM; 340,000 tested, 0.3% active;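 active means fluorescence-ratio B-score plate-corrected deviation score at least 3 library SD below zero, with starting fluorescence score within 5 deviations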;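 further: channel opened by trigger with iodide after compound preincubation; score built on the fluorescence ratio of max minus min over baseline; more negative score means more quench and so TMEM16A activation or potentiation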
Target sequence (Q8BHY3 whole entry, looked up): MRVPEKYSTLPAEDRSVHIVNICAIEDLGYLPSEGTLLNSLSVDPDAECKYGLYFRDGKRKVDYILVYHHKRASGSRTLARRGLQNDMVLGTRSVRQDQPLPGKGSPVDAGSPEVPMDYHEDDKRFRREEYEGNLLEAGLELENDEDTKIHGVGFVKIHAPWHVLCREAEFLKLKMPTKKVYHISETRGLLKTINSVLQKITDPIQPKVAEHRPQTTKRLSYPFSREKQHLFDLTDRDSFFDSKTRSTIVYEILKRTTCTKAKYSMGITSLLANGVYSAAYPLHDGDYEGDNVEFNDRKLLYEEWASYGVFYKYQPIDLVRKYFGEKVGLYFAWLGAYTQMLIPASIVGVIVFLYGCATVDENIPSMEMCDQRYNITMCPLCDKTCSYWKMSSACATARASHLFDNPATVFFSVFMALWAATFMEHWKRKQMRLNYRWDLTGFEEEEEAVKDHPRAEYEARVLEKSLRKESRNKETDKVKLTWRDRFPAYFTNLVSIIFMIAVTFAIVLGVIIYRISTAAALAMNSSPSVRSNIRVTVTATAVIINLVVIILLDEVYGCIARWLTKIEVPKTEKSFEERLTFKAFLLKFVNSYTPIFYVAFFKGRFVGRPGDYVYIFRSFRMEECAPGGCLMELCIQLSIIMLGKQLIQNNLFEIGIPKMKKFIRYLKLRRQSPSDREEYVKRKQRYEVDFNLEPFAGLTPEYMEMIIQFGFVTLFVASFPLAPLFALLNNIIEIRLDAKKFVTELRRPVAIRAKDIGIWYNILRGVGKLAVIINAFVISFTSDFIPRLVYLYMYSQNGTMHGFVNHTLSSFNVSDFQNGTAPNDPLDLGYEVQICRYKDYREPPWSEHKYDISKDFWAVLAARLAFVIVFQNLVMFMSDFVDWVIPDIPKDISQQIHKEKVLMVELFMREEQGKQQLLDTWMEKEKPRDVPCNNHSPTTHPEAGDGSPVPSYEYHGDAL
CHT block = inhibitors of human choline transporter CHT. CHT-expressing cells, membrane potential dye, choline response; stronger effect = lower value. Q9GZV3. B-score at 10 µM. 310,000 tested, 0.86% active. AID 488975;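 active means B-score over 3 SD under the library average, and starting fluorescence ratio not unusually high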;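 further: choline stimulus applied at its EC90 after an EC20 pre-addition; B-score computed on integrated fluorescence ratio after choline addition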
TMEM16A inh = inhibitors of mouse TMEM16A calcium-activated chloride channel; Q8BHY3; HEK293 TMEM16A/YFP iodide influx fluorescence, ionomycin; normalized B-score (activity score, 25-100; higher = stronger inhibition) at 10 µM; 310,000 tested, 1.2% active; AID 588511;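 active means ratio plate-corrected score three or more library SD toward inhibition, starting fluorescence score within five deviations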;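 further: score derived from kinetic fluorescence span divided by baseline fluorescence per well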
TMEM16A reconf = reconfirmed blocker of mouse TMEM16A calcium-activated chloride channel. inhibition, % at 10 µM. 2,300 tested, 39% active. shares compounds with TMEM16A inh. HEK293 TMEM16A/YFP-H148Q, iodide quench fluorescence; ionomycin added to raise cell calcium;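 active means mean duplicate percent inhibition, scaled so buffer wells are 0 and the reference blocker 100, over three buffer SD above buffer mean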
HEK293 Ca mobil = calcium mobilization counter-screen hit for TMEM16A inhibitor series; shares compounds with TMEM16A inh; TMEM16A/YFP HEK293, Fluo4 calcium mobilization; calcium response (% of ionomycin), % at 10 µM; 2,300 tested, 2% active;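 active means duplicate-averaged calcium signal over 20% of the ionomycin maximum, relative to buffer baseline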;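 further: each well's signal is peak minus trough fluorescence divided by its pre-addition baseline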
Parental YFP cnt = counter-screen for TMEM16A inhibitors: effect in parental YFP-HEK293 cells; shares compounds with TMEM16A inh; iodide YFP quench, ionomycin; YFP ratio F(max-min)/F0 at 10 µM; 2,300 tested, under 10 active; AID 652233;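 active means yellow fluorescent protein signal ratio exceeding the buffer control mean by over 5 SD of those controls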;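 further: ratio is mean of duplicate wells from kinetic YFP trace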
ClC-1 rat inh = rat ClC-1 inhibition, TMEM16A specificity screen; 2,300 tested, under 10 active; ratio percent, % at 10 µM; CHO ClC-1-YFP, iodide influx fluorescence quench; iodide control reads 0, buffer control 100; shares compounds with TMEM16A inh; AID 652236;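 active means duplicate-mean ratio percent above the mean of iodide-only control wells, which defines zero, plus 5 of their SD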;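 further: higher percent means stronger block of ClC-1 iodide influx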
Of the large screens only hits and unclear results are named; the others gave an inactive call (follow-up assays come after a bar, where shown). The list is not random: actives were taken first. Their share in the collection is about 2.3%.

CCOC(=O)C1(Cc2cccc(OC)c2)CCN(CC2CC=CCC2)CC1 (stereo unspecified)	none
O=S(=O)(Nc1ccc(S(=O)(=O)N2CCCCC2)cc1)c1ccc(Br)s1	TMEM16A inh 25 | TMEM16A reconf inactive | HEK293 Ca mobil inactive | Parental YFP cnt inactive | ClC-1 rat inh inactive
CNc1nc(-c2ccccn2)nnc1-c1ccccc1	none
Cc1cs/c(=N\N=C2CCCCC2)n1Cc1ccco1	none
CCC(C)CCN1C(N(C)C)=NC[C@@H]1C (stereo partly specified)	none
S=C(NCCc1ccccc1)Nc1ccc(N2CCCCC2)cc1	none (no result: ANO1 activ) | TMEM16A reconf inactive | HEK293 Ca mobil inactive | Parental YFP cnt inactive | ClC-1 rat inh inactive
CCOC(=O)N1CCc2c(sc(NC(C)=O)c2C(N)=O)C1	none | TMEM16A reconf inactive | HEK293 Ca mobil inactive | Parental YFP cnt inactive | ClC-1 rat inh inactive
CC1Cc2cc(S(=O)(=O)N3CCC(C(=O)N(C)Cc4ccccc4)CC3)ccc2N1C(=O)C1CC1 (stereo unspecified)	none
CCNC(=S)N1CCc2cc(OC)c(OC)cc2C1COc1ccccc1OC (stereo unspecified)	none
CCN(c1cccc(C(F)(F)F)c1)S(=O)(=O)c1ccc2c(c1)CCN2C(=O)C1CC1	TMEM16A inh 100 | TMEM16A reconf inactive | HEK293 Ca mobil inactive | Parental YFP cnt inactive | ClC-1 rat inh inactive
CCOC(=O)c1ccc(NC(=O)CCc2ccc(CC)o2)cc1	TMEM16A inh 100 | TMEM16A reconf inactive | HEK293 Ca mobil inactive | Parental YFP cnt inactive | ClC-1 rat inh inactive
COc1cc(NC(=O)c2cnc(N)o2)cc(C(=O)Nc2cccc(C(F)(F)F)c2)c1	TMEM16A inh 100 | TMEM16A reconf 46% | HEK293 Ca mobil inactive | Parental YFP cnt inactive | ClC-1 rat inh inactive
N#C/C(=C(/O)CSc1ccccn1)c1nc2ccccc2s1	none
COc1ccc(C(=O)CSc2nnc(CNC(=O)c3ccco3)n2C)cc1OC	none
CC(=O)NCCC(=O)Nc1cc(S(=O)(=O)N2CCOCC2)ccc1Oc1ccccc1	none
CCc1ccc(S(=O)(=O)NCCc2csc(-c3ccccc3)n2)s1	TMEM16A inh 100 | TMEM16A reconf inactive | HEK293 Ca mobil inactive | Parental YFP cnt inactive | ClC-1 rat inh inactive
O=[N+]([O-])c1cccc(-c2ccc(SCc3cccnc3)nn2)c1	none
O=C1CC(NNc2ccccc2)C(=O)N1c1ccc(N2CCCCC2)cc1 (stereo unspecified)	none (no result: CHT allo act, CHT block, TMEM16A inh)
CC(C)c1ccc(C(=O)Nc2ccc(CN3CCOCC3)cc2)cc1	TMEM16A inh 100 | TMEM16A reconf inactive | HEK293 Ca mobil inactive | Parental YFP cnt inactive | ClC-1 rat inh inactive
Cc1ccc(-n2nnnc2SCc2nnc(-c3ccccc3Br)o2)c(C)c1	TMEM16A inh 100 | TMEM16A reconf inactive | HEK293 Ca mobil inactive | Parental YFP cnt inactive | ClC-1 rat inh inactive
CC(OC(=O)c1ccc(S(=O)(=O)N2CCCCC2)cc1)C(=O)Nc1ccc(C(N)=O)cc1 (stereo unspecified)	none (no result: CHT allo act, CHT block, TMEM16A inh)
CCCCCCCCCCOC(=O)Cn1c(COc2ccccc2)[n+](C)c2ccccc21	none
O=c1c(-c2ccc(Cl)cc2)c[nH]n1-c1ccccc1	none
CCOC(=O)C(CCC(=O)O)(CCC(C)C)c1csc(N)n1 (stereo unspecified)	TMEM16A inh 100 | TMEM16A reconf inactive | HEK293 Ca mobil inactive | Parental YFP cnt inactive | ClC-1 rat inh inactive
O=C(NCc1cccc(Cl)c1)c1cccc(OC2CCN(C(=O)C3CC3)CC2)c1	TMEM16A inh 100 | TMEM16A reconf inactive | HEK293 Ca mobil inactive | Parental YFP cnt inactive | ClC-1 rat inh inactive
CCn1c(=O)n(CC)c2cc(S(=O)(=O)N3CCC(c4ccccc4)CC3)ccc21	TMEM16A inh 100 | TMEM16A reconf inactive | HEK293 Ca mobil inactive | Parental YFP cnt inactive | ClC-1 rat inh inactive
Brc1ccc(C=Nc2ccc3c(c2)OCCOCCOCCO3)s1	none
CC(NC(=O)Cn1cc2c(n1)CCCCC2)c1ccccc1 (stereo unspecified)	TMEM16A inh 25 | TMEM16A reconf inactive | HEK293 Ca mobil inactive | Parental YFP cnt inactive | ClC-1 rat inh inactive
CCOc1cc(C(=S)N2CCOCC2)ccc1OC(=O)c1ccc(C)cc1	TMEM16A inh 25 | TMEM16A reconf inactive | HEK293 Ca mobil inactive | Parental YFP cnt inactive | ClC-1 rat inh inactive
CCCn1c(CCNC(=O)c2ccco2)nc2ccccc21	none
CC(C)Cc1csc(NC(=O)c2ccccc2Cl)c1C(=O)O	none
c1ccc2c(c1)[nH]c1c(N3CCSCC3)ncnc12	TMEM16A inh 25 | TMEM16A reconf 28% | HEK293 Ca mobil inactive | Parental YFP cnt inactive | ClC-1 rat inh inactive
Cc1cc2ccccn2c1C(=O)Nc1cccc(Cl)c1	none
Cc1cccc(-c2nc(CN3CCCC(C(=O)NC4CCC(C)CC4)C3)c(C)o2)c1 (stereo unspecified)	none
O=C(CSc1nc2ccccc2s1)Nc1ccc(N2CCOCC2)c(Cl)c1	TMEM16A inh 100 | TMEM16A reconf inactive | HEK293 Ca mobil inactive | Parental YFP cnt inactive | ClC-1 rat inh inactive
COCCn1c(SCC(=O)Nc2ccc(NC(C)=O)cc2)nc2ccccc2c1=O	none
CC1=CC(C)(C)N(S(=O)(=O)c2ccc(C)cc2)c2cc(C)ccc21	TMEM16A inh 25 | TMEM16A reconf inactive | HEK293 Ca mobil inactive | Parental YFP cnt inactive | ClC-1 rat inh inactive
CCOC(=O)Cc1csc(SCC(=O)Nc2cccc(Cl)c2)n1	TMEM16A inh 100 | TMEM16A reconf 26.5% | HEK293 Ca mobil inactive | Parental YFP cnt inactive | ClC-1 rat inh inactive
O=S(=O)(Nc1nc2ccccc2nc1N1CCc2ccccc2C1)c1ccc(Cl)cc1	TMEM16A inh 25 | TMEM16A reconf 50% | HEK293 Ca mobil inactive | Parental YFP cnt inactive | ClC-1 rat inh inactive
O=CN1c2ccccc2CSc2ccccc21	none
COc1cc(C(=O)OCC(=O)Nc2ccccc2C(=O)NC2CC2)c([N+](=O)[O-])cc1OC	none (no result: CHT allo act, CHT block, TMEM16A inh)
COCCN(C(=O)Cn1nnc2ccccc21)C(C(=O)NC1CCCC1)c1ccc(OC)cc1OC (stereo unspecified)	none
Cc1ccc(C(=O)COC(=O)CCC(=O)Nc2cccc(Cl)c2)cc1[N+](=O)[O-]	TMEM16A inh 100 | TMEM16A reconf inactive | HEK293 Ca mobil inactive | Parental YFP cnt inactive | ClC-1 rat inh inactive
COc1ccccc1C(=O)N(Cc1nc(-c2ccc(Cl)cc2)no1)C(C)C	TMEM16A inh 100 | TMEM16A reconf inactive | HEK293 Ca mobil inactive | Parental YFP cnt inactive | ClC-1 rat inh inactive
CN(C)S(=O)(=O)c1ccc(C(=O)OCn2nnc3ccccc3c2=O)cc1	none
CC(C)(C)c1ccc(OCCOCCn2cnc3ccccc3c2=O)cc1	TMEM16A inh 25 | TMEM16A reconf 20% | HEK293 Ca mobil inactive | Parental YFP cnt inactive | ClC-1 rat inh inactive

Assay outcomes as filed in PubChem.
